The list is not random: actives were taken first. Their share in the collection is about 4.5%.
DAX1 inh-1: inhibitors of DAX1 repression of SF-1 activated StAR promoter | HEK293T StAR-luciferase reporter, SF-1/DAX-1 repression relief | inhibition, % at 6.8 µM | actives 1.1% (n = 370,000) | AID 652010;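 active means inhibition above the mean over all tested compounds plus 3 SD, cut at about 3.6% in these data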;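 further: higher inhibition means more luminescence from relief of DAX-1 repression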
ssDAF12 agonist: S. stercoralis DAF-12 activation, primary screen. HEK293 ssDAF-12/GRIP1 lit1-tk-luc reporter, luminescence; % of 3 µM dafachronic acid response. activation, % at 6.8 µM. actives 1% (n = 370,000). AID 652126;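 active means activation above the mean over all tested compounds plus 3 SD, cut at about 0.9% in these data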
hgDAF12 agonist: agonists of H. glycines DAF-12 nuclear receptor. HEK293 GAL4-hgDAF12 UAS-luciferase reporter, agonist luminescence; normalized to butyrate control. AID 687014. actives 1.8% (n = 370,000). activation, % at 6.8 µM;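 active means activation above a cutoff set at the mean of all screened compounds plus 3 SD, cut at about 10% in these data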
DAX1 inh-2: inhibits human nuclear receptor DAX1 | P51843 | HEK293 Gal4-DAX1 luciferase reporter, luminescence | inhibition, % at 6.75 µM | actives 0.99% (n = 340,000);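 active means inhibition above the mean over all tested compounds plus 3 SD, cut at about 4.2% in these data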;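 further: inhibition shows as a rise in luminescence from relieved DAX1 repression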
Target sequence (P51843 207-470 limits assumed): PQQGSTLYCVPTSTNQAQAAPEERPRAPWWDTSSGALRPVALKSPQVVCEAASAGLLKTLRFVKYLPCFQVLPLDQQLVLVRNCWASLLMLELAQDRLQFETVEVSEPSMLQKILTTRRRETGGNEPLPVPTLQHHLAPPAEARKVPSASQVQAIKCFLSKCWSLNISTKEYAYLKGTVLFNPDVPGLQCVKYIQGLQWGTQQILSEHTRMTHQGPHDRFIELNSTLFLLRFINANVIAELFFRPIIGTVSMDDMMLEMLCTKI
FXN GAA850 act: frataxin GAA850 promoter activation; HEK293 lucGAA850 FXN promoter luciferase reporter, 24 h; percent of 10 µM SAHA response; activation, % at 6 µM; actives 0.56% (n = 360,000); AID 540364;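 active means activation above the average of all compounds screened plus 3 SD, cutoff fixed separately per campaign, cut at about 7.5% in these data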
hcDAF12 agonist: activates DAF-12 receptor from parasite H. contortus; actives 1.4% (n = 370,000); AID 652067; HEK293 hcDAF-12 lit1-tk-luc reporter, luminescence; 0% DMSO, 100% Δ7-dafachronic acid; activation, % at 6.8 µM;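 active means activation above the mean of all tested compounds plus 3 SD, cut at about 5.5% in these data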
DAX1 conf: NR0B1 (human) inhibition, confirmation | inhibition, % at 6.8 µM | AID 652134 | HEK293T StAR-promoter luciferase reporter, SF-1/DAX-1 repression | actives 87% (n = 2,400) | shares compounds with DAX1 inh-1;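 active means inhibition above the average of every tested compound plus 3 SD, cut at about 3.8% in these data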;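 further: active compounds raise luminescence by relieving repression of the StAR reporter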
SF1 mutant ctr: nonselective inhibitor or artifact in SF-1 mutant DAX1 counter-screen; inhibition, % at 6.8 µM; shares compounds with DAX1 inh-1; AID 652136; actives 78% (n = 2,400); HEK293 StAR-luciferase, SF-1 AF2 mutant, luminescence;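 active means inhibition above the mean of all tested compounds plus 3 SD, cut at about 3% in these data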
LXRb hcDAF ctr: counter-screen for hcDAF-12 agonists: agonists of human LXR-beta; HEK293 Gal4-LXR tk-luc reporter, luminescence, 24 h; normalized: DMSO 0%, positive control 100%; shares compounds with hcDAF12 agonist; 3,400 tested, under 10 active; activation, % at 6.8 µM;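 active means mean percent activation of the reporter above a cutoff set as the average over tested compounds plus their standard deviation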
Target sequence (P55055 whole entry, looked up, the tested form may be a part): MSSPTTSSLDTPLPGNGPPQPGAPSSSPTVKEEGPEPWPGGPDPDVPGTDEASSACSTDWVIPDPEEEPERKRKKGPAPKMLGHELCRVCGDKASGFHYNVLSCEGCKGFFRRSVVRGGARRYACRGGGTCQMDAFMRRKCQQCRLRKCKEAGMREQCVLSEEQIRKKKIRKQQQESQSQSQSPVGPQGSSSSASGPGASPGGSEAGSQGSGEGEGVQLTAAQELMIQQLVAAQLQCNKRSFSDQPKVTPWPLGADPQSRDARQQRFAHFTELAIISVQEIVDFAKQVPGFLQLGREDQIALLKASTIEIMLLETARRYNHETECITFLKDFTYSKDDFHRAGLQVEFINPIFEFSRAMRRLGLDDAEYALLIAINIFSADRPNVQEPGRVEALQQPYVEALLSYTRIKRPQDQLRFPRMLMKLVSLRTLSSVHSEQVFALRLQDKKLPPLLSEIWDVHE
hcDAF12 ag: hcDAF-12 agonism, confirmation assay; activation, % at 6.8 µM; actives 61% (n = 3,400); shares compounds with hcDAF12 agonist; HEK293 hcDAF-12 lit1-tk-luc reporter, luminescence; % of Δ7-dafachronic acid response;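 active means mean activation across triplicate tests above the threshold derived from the earlier primary screen, cut at about 5.5% in these data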
hgDAF12 ag: hgDAF-12 agonism, confirmation assay; activation, % at 6.8 µM; actives 80% (n = 3,300); shares compounds with hgDAF12 agonist; HEK293 GAL4-hgDAF12 luciferase reporter, agonist mode; percent of butyrate response; AID 743050;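 active means mean activation over triplicate wells above the hit cutoff derived from the earlier primary screen, cut at about 11% in these data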
LXR ag 2: LXR-beta agonism as DAF-12 counter-screen. 3,300 tested, under 10 active. HEK293 Gal4-LXR luciferase reporter, 24 h. activation, % at 6.8 µM. shares compounds with hgDAF12 agonist;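 active means mean activation of the triplicate above a set limit carried over from the primary screen, none filed active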
Of the large screens only hits and unclear results are named; the others gave an inactive call (follow-up assays come after a bar, where shown).

CC1(C)C=Cc2ccc(O)c(C(=O)/C=C/c3ccccc3)c2O1	none (no result: DAX1 inh-1, DAX1 inh-2, FXN GAA850 act)
CCC(C)c1ccc(NC(=O)c2cccs2)cc1 (configuration not stated)	DAX1 inh-1 7.2, ssDAF12 agonist 1.7, hgDAF12 agonist 19.3, hcDAF12 agonist 8.2 | DAX1 conf 18.8 | SF1 mutant ctr 6.4 | LXRb hcDAF ctr inactive | hcDAF12 ag 7.8 | hgDAF12 ag 20.4 | LXR ag 2 inactive
O=C(Nc1ccccc1)OCCN1CCCC12CCC(c1ccccc1)CC2 (configuration not stated)	none (no result: DAX1 inh-1, DAX1 inh-2, FXN GAA850 act)
Cc1ccc2nc(-c3ccc(NC(=O)C(C)N4C(=O)c5ccccc5C4=O)cc3)sc2c1 (configuration not stated)	DAX1 inh-1 6.2, hgDAF12 agonist 21.5, hcDAF12 agonist 8.6 | DAX1 conf 8.8 | SF1 mutant ctr 5.8 | LXRb hcDAF ctr inactive | hcDAF12 ag inactive | hgDAF12 ag 13.2 | LXR ag 2 inactive
COC(=O)[C@]12C[C@H](CC(=O)NCc3ccc(OC)c(OC)c3)C(=O)N(Cc3ccccc3)C1=C[C@H](C(C)(C)C)O[C@@H]2C	none (no result: DAX1 inh-2, FXN GAA850 act)
COC(=O)[C@]12C[C@H](CC(=O)NCC3CCCCC3)C(=O)N(Cc3ccco3)C1=C[C@H](C(C)C)O[C@@H]2C1CC1	none (no result: DAX1 inh-2, FXN GAA850 act)
Cc1cccnc1NC(=S)NC(=O)c1cccs1	DAX1 inh-1 7.2, ssDAF12 agonist 2.2, hgDAF12 agonist 18, hcDAF12 agonist 14 | DAX1 conf 14 | SF1 mutant ctr 10 | LXRb hcDAF ctr inactive | hcDAF12 ag 15 | hgDAF12 ag 17 | LXR ag 2 inactive
Cc1cccc(CS(=O)(=O)c2nnc([C@H](Cc3ccccc3)NC(=O)OC(C)(C)C)o2)c1	none (no result: DAX1 inh-1, ssDAF12 agonist, hgDAF12 agonist, hcDAF12 agonist)
CC(C)c1ccc(/C=C/c2ccc(=O)n(C)n2)cc1	DAX1 inh-1 5.3, hgDAF12 agonist 19.1, hcDAF12 agonist 6.4 | DAX1 conf 6.7 | SF1 mutant ctr 3.4 | hgDAF12 ag 14.4 | LXR ag 2 inactive
O=C(Nc1ccccc1)OCCc1ccccn1	DAX1 inh-1 9.3, hgDAF12 agonist 13.9, DAX1 inh-2 5.8 | DAX1 conf 7.4 | SF1 mutant ctr 4.2 | hgDAF12 ag 11.2 | LXR ag 2 inactive
CCOC(=O)N/N=C/c1c(C)nn(-c2cccc(C(F)(F)F)c2)c1Cl	none
O=C(NCc1ccccc1Cl)C1CCCN(c2nc3ccccc3o2)C1 (configuration not stated)	none (no result: DAX1 inh-2, FXN GAA850 act)
O=C(COC(=O)CNC(=O)c1ccc(Br)o1)Nc1ccc2c(c1)OCCO2	none
COc1cccc(NC(=O)Nc2ccc3c(c2)nc(C)n3C)c1	DAX1 inh-1 4.7, hgDAF12 agonist 20.4, hcDAF12 agonist 5.7 | DAX1 conf 12.1 | SF1 mutant ctr 7.8 | hgDAF12 ag 14.8 | LXR ag 2 inactive
COc1ccccc1-c1ccc2c(c1)C(C)(Cc1cc(Cl)ccc1C(F)(F)F)C(=O)N2 (configuration not stated)	none (no result: DAX1 inh-2)
COc1ccc(-c2cn3cc(C)ccc3n2)cc1OC	DAX1 inh-1 4.9, hgDAF12 agonist 19.0 | DAX1 conf 12.2 | SF1 mutant ctr 6.6 | hgDAF12 ag 17.6 | LXR ag 2 inactive
Cc1nc2ccc(-c3nc4ccccc4o3)cc2[nH]1	DAX1 inh-1 5.2, hgDAF12 agonist 19.7 | DAX1 conf 14.9 | SF1 mutant ctr 8.8 | hgDAF12 ag 22.1 | LXR ag 2 inactive
Cc1cc(C(=O)CSc2cccc[n+]2[O-])c(C)n1-c1ccccc1	DAX1 inh-1 8.1, hgDAF12 agonist 15.6, hcDAF12 agonist 7.5 | DAX1 conf 17.4 | SF1 mutant ctr 7.8 | LXRb hcDAF ctr inactive | hcDAF12 ag 7.2 | hgDAF12 ag 13.4 | LXR ag 2 inactive
COc1ccc(C)cc1N	none (no result: DAX1 inh-2, FXN GAA850 act)
NC(=O)c1ccsc1NC(=O)c1ccc(N2CCCC2=O)cc1	DAX1 inh-1 6.7, ssDAF12 agonist 1.0, hgDAF12 agonist 25.5, hcDAF12 agonist 7.4 | DAX1 conf 14.3 | SF1 mutant ctr 9.6 | LXRb hcDAF ctr inactive | hcDAF12 ag 6.9 | hgDAF12 ag 16.7 | LXR ag 2 inactive
Cc1cccn2cc(-c3ccc(Cl)cc3)nc12	DAX1 inh-1 9.3, ssDAF12 agonist 2.6, hgDAF12 agonist 16.2, hcDAF12 agonist 18.2 | DAX1 conf 11.4 | SF1 mutant ctr 4.0 | LXRb hcDAF ctr inactive | hcDAF12 ag 18.4 | hgDAF12 ag 18.4 | LXR ag 2 inactive
COc1ccc(-n2c(=S)[nH]c3c(oc4ccccc43)c2=O)cc1	none
Cc1cc(C)n2cc(COc3ccc4ccccc4c3)nc2n1	DAX1 inh-1 6.3, hgDAF12 agonist 16.9, hcDAF12 agonist 8.0 | DAX1 conf 15.3 | SF1 mutant ctr 8.8 | LXRb hcDAF ctr inactive | hcDAF12 ag inactive | hgDAF12 ag 16.7 | LXR ag 2 inactive
O=C(Nc1nc2ncccn2c1-c1ccc(F)cc1)c1ccccc1	none (no result: DAX1 inh-2, FXN GAA850 act)
O=C(O)c1ccc(Nc2nc(-c3ccccc3)cs2)cc1	DAX1 inh-1 5.0, hgDAF12 agonist 15 | DAX1 conf 13 | SF1 mutant ctr 7.7 | hgDAF12 ag 16 | LXR ag 2 inactive
NC(=O)C1CCN(c2nc(-c3ccc(OCc4ccccc4)cc3)cs2)CC1	none (no result: DAX1 inh-1, DAX1 inh-2, FXN GAA850 act)
O=C(NN=Cc1ccco1)c1cccnc1	none (no result: DAX1 inh-2, FXN GAA850 act)
CCCCOc1ccc(C(=O)NC2CCCCN(Cc3ccc(Cl)cc3)C2=O)cc1 (configuration not stated)	none (no result: DAX1 inh-2, FXN GAA850 act)
COc1cccc(NC(=O)c2ccc3c(c2)N(C)CCS3)c1	DAX1 inh-1 8.7, hgDAF12 agonist 16.4, hcDAF12 agonist 6.2 | DAX1 conf 10.3 | SF1 mutant ctr 9.3 | hgDAF12 ag 18.4 | LXR ag 2 inactive

Screening results: PubChem BioAssay, The Scripps Research Institute Molecular Screening Center
